SUMO HTRF inh = inhibitors of human SUMOylation (UBC9). HTRF SUMOylation assay, SAE1/SAE2 + UBC9, in vitro. inhibition, % at 35 µM. hit rate 0.36% among 290,000. P63279; in the data active = inhibition above about 50%, passing the limit was not always enough
Target sequence (P63279 whole entry, looked up): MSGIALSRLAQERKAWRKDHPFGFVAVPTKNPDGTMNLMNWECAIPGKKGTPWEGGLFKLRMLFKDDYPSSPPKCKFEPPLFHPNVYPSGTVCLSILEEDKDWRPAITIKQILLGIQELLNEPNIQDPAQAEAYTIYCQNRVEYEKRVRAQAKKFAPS
NSD2 inh = inhibitors of human histone methyltransferase NSD2; O96028; inhibition, % at 12.5 µM; AID 743445; hit rate 0.54% among 310,000; NSD2 peptide methylation, AlphaScreen, 120 min; in the data active = inhibition above about 50%
CASP6 VEID inh = blocks human caspase-6 cleavage activity; purified caspase-6, Z-VEID-R110 cleavage fluorescence; hit rate 0.53% among 350,000; inhibition, % at 12.5 µM; P55212;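 active = mean inhibition across replicates at least about 35%, with every replicate also reaching that limit, limit read from the data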;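 note: 0% = median of neutral control wells and 100% = no fluorescence left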
Target sequence (P55212 24-179 limits assumed): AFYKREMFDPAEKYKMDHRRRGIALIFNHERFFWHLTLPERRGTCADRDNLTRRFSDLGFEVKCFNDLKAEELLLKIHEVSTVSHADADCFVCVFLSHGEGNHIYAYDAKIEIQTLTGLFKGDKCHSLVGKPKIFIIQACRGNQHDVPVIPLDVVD
Target sequence (P55212 194-293 limits assumed): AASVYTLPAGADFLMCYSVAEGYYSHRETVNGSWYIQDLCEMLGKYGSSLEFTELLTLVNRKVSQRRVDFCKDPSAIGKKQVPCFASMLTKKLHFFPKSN
SIRT5 block = sirtuin-5 (human) deacylase inhibition; inhibition, % at 15 µM; hit rate 1.1% among 330,000; AID 652115; Q9NXA8; Purified SirT5, succinyl-peptide AMC, trypsin-coupled fluorescence; in the data active = inhibition above about 15%
Starred values were filed as active, the others as inactive; / = not tested or not shown. An excerpt weighted towards active compounds, which were near 1.6% of everything screened.

SMILES	SUMO HTRF inh	NSD2 inh	CASP6 VEID inh	SIRT5 block
C[C@H](CO)N1C[C@H](C)[C@H](CN(C)C(=O)c2ccccc2)OCCCC[C@H](C)Oc2ccc(NC(=O)CCC(F)(F)F)cc2C1=O	/	/	-2.2	5.3
O=C(O)C[C@H]1C[C@@H]2c3cc(NS(=O)(=O)c4ccccc4)ccc3O[C@@H]2[C@@H](CO)O1	/	/	-1.1	11.3
COc1ccc(NC(=S)NCCc2ccccc2)c(C)c1	-2.1	0.3	36.4*	0.8
CN(C)CCCNC(=O)C[C@@H]1CC[C@H]2[C@@H](COc3ccc(NC(=O)NC4CCCC4)cc3C(=O)N2C)O1	/	/	-1.3	0.2
CN1C(=O)c2cc(NC(=O)Cc3cccs3)ccc2OC[C@@H]2O[C@@H](CC(=O)NCCc3ccncc3)CC[C@@H]21	/	/	69.3*	-0.2
CCOC(=O)N(O)c1ccc(C=Cc2ccccc2)cc1	/	/	67.4*	-0.4
COc1ccccc1C(=O)N1C[C@H]2[C@@H](c3ccccc31)[C@H](CO)N2Cc1ccc(F)cc1	/	/	-4.2	-2.1
COc1ccc(S(=O)(=O)N(C)C[C@@H]2Oc3c(NC(=O)C4CCCCC4)cccc3C(=O)N([C@@H](C)CO)C[C@H]2C)cc1	/	/	0.6	-0.2
Cc1nc(-c2ccccc2)sc1C(=O)NS(=O)(=O)c1ccc(CN2CCN(c3ccccc3)CC2)cc1	/	/	14.2	21.8*
O=C(Nc1cccnc1Cl)c1ccc(=O)oc1	-3.3	6.3	54.2*	44.1*
CS(=O)(=O)N1[C@@H]2CNC[C@H]1C2c1ccc(-c2ccccc2)cc1 (stereo partly specified)	/	/	-8.1	-1.0
C[C@@H]1CN([C@H](C)CO)C(=O)c2cc(-c3ccccc3)cnc2O[C@@H]1CN(C)C(=O)NC1CCCC1	/	/	-1.8	-4.5
C[C@@H]1CN([C@@H](C)CO)C(=O)c2cc(NC(=O)Nc3ccc(F)cc3)ccc2O[C@@H](C)CCCCO[C@@H]1CN(C)C(=O)c1ccccc1	/	/	1.7	4.1
CCOC(=O)/C(=C\C=C\N1CCOCC1)C(C)=O	16.4	-4.0	19.2	15.8*
COc1ccc(S(=O)(=O)Nc2cccc3c2O[C@H](CN(C)C(=O)Nc2ccc(C(F)(F)F)cc2)[C@H](C)CN([C@@H](C)CO)C3=O)cc1	/	/	2.0	8.8
C[C@@H]1CN([C@H](C)CO)S(=O)(=O)c2ccc(C3=CCCC3)cc2O[C@H]1CN(C)S(=O)(=O)c1ccc(F)cc1	/	/	0.8	3.7
Cc1cc(C(=O)Nc2cccc3c2O[C@H](CN(C)S(=O)(=O)c2ccc(F)cc2)[C@H](C)CN([C@H](C)CO)C3=O)n(C)n1	/	/	-1.8	8.0
COc1ccc(Cc2c(-c3ccco3)nc3ccc(Br)cn23)c(C)c1	/	/	6.8	2.9
COc1ccc(CCCNC(=O)C2CCC(=O)N(Cc3ccc(Cl)cc3)C2)cc1 (stereo unspecified)	-1.1	0.1	-2.2	31.8*
Cc1c(C(=O)N2CCOCC2)c(S(=O)(=O)Nc2ccccc2)c(C)n1C	9.8	-0.8	-1.1	19.4*
CCNC(=O)[C@@H]1[C@@H](CO)[C@@H]2Cn3c(ccc(/C=C/c4ccccc4)c3=O)[C@@H]2N1C(=O)C1CC1	/	/	0.1	-80.6
O=C1c2ccccc2CCc2ccccc21	/	0.0	-0.5	-0.9
Cc1ccc(S(=O)(=O)Nc2ccc3c(c2)CC(=O)N([C@@H](C)CO)C[C@@H](C)[C@H](CN(C)C(=O)Nc2ccc(C(F)(F)F)cc2)O3)cc1	/	/	-0.7	4.0
CO[C@H]1CN(C)C(=O)c2cc(NC(=O)Nc3ccccc3F)ccc2OC[C@@H](C)N(Cc2ccccc2C(=O)O)C[C@H]1C	/	/	17.0	/
CCCCn1c(N)c(N(CC(C)C)C(=O)CC(NC(=O)c2ccccc2)c2ccccc2)c(=O)[nH]c1=O (stereo unspecified)	/	-2.9	64.7*	-1.6
SMILES	SUMO HTRF inh	NSD2 inh	CASP6 VEID inh	SIRT5 block
COc1ncnc2c1ncn2CCCN1CCN(c2ccccn2)CC1	/	/	-4.8	27.7*
COc1ccc(C#Cc2ccc3c(c2)O[C@H](CN(C)C(=O)Nc2cccc(OC)c2)[C@@H](C)CN([C@H](C)CO)S3(=O)=O)cc1	/	/	0.1	16.9*
CSc1nc(N)nc2c1ncn2CC(=O)NCC1CCCO1 (stereo unspecified)	/	/	0.9	31.2*
CC(=O)c1cc(N2CCC(C(=O)O)CC2)ccc1[N+](=O)[O-]	-6.4	-1.3	0.0	4.9
COc1ccccc1C#Cc1ccc2c(c1)O[C@H](CN(C)C)[C@@H](C)CN([C@H](C)CO)S2(=O)=O	/	/	-3.3	-14.9
C[C@H](CO)N1C[C@H](C)[C@H](CN(C)Cc2ccc(-c3ccccc3)cc2)Oc2ccc(NS(=O)(=O)c3ccc(Cl)cc3)cc2C1=O	/	/	0.7	9.0
COc1ccc(CN(C)C[C@@H]2Oc3c(NC(=O)CCCCCC(=O)Nc4ccccc4N)cccc3C(=O)N([C@@H](C)CO)C[C@H]2C)cc1	/	/	-3.8	2.4
CNC(=O)C[C@H]1CC[C@H]2[C@H](COc3ccc(NC(=O)Nc4ccc(F)c(F)c4)cc3C(=O)N2C)O1	/	/	0.7	0.0
CC(=O)c1ccc(NC(=O)[C@@H]2CCCN2C(=O)OC(C)(C)C)cc1	6.0	-5.3	56.2*	-2.7
O=C(N[C@@H]1CC[C@@H](CCNS(=O)(=O)c2ccc(F)cc2)O[C@@H]1CO)C1CCCC1	/	/	3.1	0.5
C[C@H](CO)N1C[C@H](C)[C@@H](CN(C)CC2CC2)Oc2cc(-c3cccc(C#N)c3)ccc2S1(=O)=O	/	/	-0.2	16.0*
COc1ccccc1NC(=O)Nc1ccc2c(c1)C(=O)N(C)C[C@H](OC)[C@H](C)CN(C)[C@H](C)CO2	/	/	/	18.8*
O=C(CCC(=O)Nc1ccc(F)cc1)N/N=C/c1cccc(Br)c1	-6.3	0.6	0.5	-2.2
N#C[C@@H]1[C@H](c2ccc(C3=CCCCC3)cc2)[C@@H](CO)N1S(=O)(=O)c1ccccc1	/	/	41.3*	0.5
O=C(Cc1ccccn1)NCC[C@@H]1CC[C@@H](NC(=O)c2ccccc2F)[C@H](CO)O1	/	/	35.1*	-0.9
O=C(c1cc([N+](=O)[O-])ccc1N1CCCCC1)N1CCCC1	-0.1	-1.7	-2.2	0.1
Cc1ccc2c(c1C)NC(C(=O)O)C1CC=CC21 (stereo unspecified)	58.1*	/	29.5	/
COc1ccc(S(=O)(=O)n2cnc3ccccc32)cc1OC	8.4	-0.8	61.7*	5.7
O=C1CC(N2CCSCC2)C(=O)N1c1cccc(Cl)c1 (stereo unspecified)	6.8	0.6	44.2*	-4.6
O=C(/C=C/c1ccc(Cl)cc1)Nc1nccs1	11.7	15.7	63.6*	-2.5
CC(C)C(NS(=O)(=O)c1ccc2c(c1)Cc1cc(S(=O)(=O)NC(C(=O)O)C(C)C)ccc1-2)C(=O)O (stereo unspecified)	-2.4	0.1	1.6	25.2*
Oc1c(Cl)cc(Cl)cc1/C=N/NC(=S)NC1CC2C=CC1C2 (stereo unspecified)	55.3*	39.9	5.9	-0.3
COc1ccc(CN(C)C[C@H]2Oc3ccc(NS(=O)(=O)c4ccccc4)cc3C(=O)N([C@@H](C)CO)C[C@@H]2C)cc1	/	/	4.7	1.2
Cc1ccc2cc(CN(Cc3ccc(F)cc3)Cc3nnnn3C3CCCC3)c(=O)[nH]c2c1	-6.2	-1.2	3.7	28.8*
COCCCNC(=O)/C(C#N)=C/c1ccc(OCC(=O)O)c(OC)c1	39.1	42.4	41.5*	3.8
O=C(C[C@H]1CC[C@@H](NC(=O)c2ccccc2)[C@H](CO)O1)NCCc1ccncc1	/	/	0.0	31.9*
CCOC(=O)CSc1n[nH]c(=S)s1	7.2	-3.6	-1.4	1.2
O=c1c2ccccc2nc2n1CCC2	73.3*	3.2	/	/
